# Experimental data as given in PubChem BioAssay (NCATS).
# Results filed as inconclusive are left out. A call without a number means that no potency is given here. A number with no mark means an inactive call. Activity calls are given as the source filed them. Calls come from the whole dose curve; as a rule, active = well fitted curve in the direction sought with a large enough effect; inconclusive = small, poorly fitted or top-dose-only effect, or another doubt; inactive = no such curve, though single readings can be large; an effect the other way counts as inactive or inconclusive.
# Assays:
# MCC-13 = assay: qHTS assay to identify novel small-molecules to repurpose for Merkel cell carcinoma treatment (AID 1296009); conditions: MCC and control cell lines, CellTiter-Glo viability, 72 h; series mostly up to 46 µM; note: nearly all actives have a fitted effect of over 60% in size; note: potency is the fitted concentration of half-maximal effect
# Procedure, shortened: (§1)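 CellTiter-Glo luminescence after 72 hr compound exposure at 37 degree celsius gave cell viability. Libraries NPC and MIPE were run as 8- and 11-point dose responses; RLUs normalized to DMSO (negative) and no-cell (cytotoxicity) controls.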
# MCC-26 = assay: as above; conditions: MCC and control cell lines, CellTiter-Glo viability, 72 h; series mostly up to 46 µM
# Procedure, shortened: as §1
# MKL-1 = assay: as above; conditions: MCC and control cell lines, CellTiter-Glo viability, 72 h; series mostly up to 46 µM
# Procedure, shortened: as §1
# MKL-2 = assay: as above; conditions: MCC and control cell lines, CellTiter-Glo viability, 72 h; series mostly up to 46 µM
# Procedure, shortened: as §1
# NIH3T3 = assay: as above; conditions: MCC and control cell lines, CellTiter-Glo viability, 72 h; series mostly up to 44.8 µM
# Procedure, shortened: as §1
# UISO = assay: as above; conditions: MCC and control cell lines, CellTiter-Glo viability, 72 h; series mostly up to 46 µM
# Procedure, shortened: as §1
# WaGa = assay: as above; conditions: MCC and control cell lines, CellTiter-Glo viability, 72 h; series mostly up to 46 µM
# Procedure, shortened: as §1
# C33A = assay: Primary qHTS to identify gynecologic anti-cancer compounds using libraries of approved drugs and bioactive compounds (AID 1345084); conditions: Gynecologic cancer cell panel viability, ATPlite luminescence, 48 h; series mostly up to 57.5 µM; note: nearly all actives have a fitted effect of over 55% in size
# Procedure, shortened: (§2)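 48 h compound exposure at 37 C, 5% CO2; five-point qHTS. ATPlite luminescence readout of cell ATP.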
# CAOV3 = assay: as above; conditions: Gynecologic cancer cell panel viability, ATPlite luminescence, 48 h; series mostly up to 57.5 µM
# Procedure, shortened: as §2
# CASKI = assay: as above; conditions: Gynecologic cancer cell panel viability, ATPlite luminescence, 48 h; series mostly up to 57.5 µM
# Procedure, shortened: as §2
# Es-2 = assay: as above; conditions: Gynecologic cancer cell panel viability, ATPlite luminescence, 48 h; series mostly up to 57.5 µM
# Procedure, shortened: as §2
# HeLa = assay: as above; conditions: Gynecologic cancer cell panel viability, ATPlite luminescence, 48 h; series mostly up to 57.5 µM
# Procedure, shortened: as §2
# Hek293T = assay: as above; conditions: Gynecologic cancer cell panel viability, ATPlite luminescence, 48 h, control line for the selectivity index; series mostly up to 57.5 µM
# Procedure, shortened: as §2
# JEG-3 = assay: as above; conditions: Gynecologic cancer cell panel viability, ATPlite luminescence, 48 h; series mostly up to 57.5 µM
# Procedure, shortened: as §2
# OV90 = assay: as above; conditions: Gynecologic cancer cell panel viability, ATPlite luminescence, 48 h; series mostly up to 57.5 µM
# Procedure, shortened: as §2
# PA-1 = assay: as above; conditions: Gynecologic cancer cell panel viability, ATPlite luminescence, 48 h; series mostly up to 57.5 µM
# Procedure, shortened: as §2
# Tov112D = assay: as above; conditions: Gynecologic cancer cell panel viability, ATPlite luminescence, 48 h; series mostly up to 57.5 µM
# Procedure, shortened: as §2
# SKOV3 = assay: as above; conditions: Gynecologic cancer cell panel viability, ATPlite luminescence, 48 h; series mostly up to 57.5 µM
# Procedure, shortened: as §2
# Tov-21-G = assay: as above; conditions: Gynecologic cancer cell panel viability, ATPlite luminescence, 48 h; series mostly up to 57.5 µM
# Procedure, shortened: as §2
smiles,measurement,setting,value
CCC(c1ccc(O)cc1)C(CC)c1ccc(O)cc1 (stereo not drawn),Potency,MCC-13,inactive
same,Potency,MCC-26,inactive
same,Potency,MKL-1,inactive
same,Potency,MKL-2,inactive
same,Potency,NIH3T3,inactive
same,Potency,UISO,inactive
CCOC(=O)[C@H](CCc1ccccc1)N[C@@H](C)C(=O)N1CCCC1C(=O)O (stereo partly drawn),Potency,MCC-13,inactive
same,Potency,MCC-26,inactive
same,Potency,MKL-1,inactive
same,Potency,MKL-2,inactive
same,Potency,NIH3T3,inactive
same,Potency,UISO,inactive
same,Potency,WaGa,inactive
Cc1ccc(NC(=O)c2ccc(CN3CCN(C)CC3)cc2)cc1Nc1nc(-c2cccnc2)cs1,Potency,MCC-13,inactive
same,Potency,MCC-26,inactive
same,Potency,MKL-1,inactive
C[C@H]1O[C@@H](n2cc(F)c(=O)[nH]c2=O)[C@H](O)[C@H]1O,Potency,MCC-13,inactive
same,Potency,MCC-26,inactive
same,Potency,MKL-1,inactive
same,Potency,MKL-2,inactive
CC(O)=C(C#N)C(=O)Nc1ccc(C(F)(F)F)cc1,Potency,MCC-13,inactive
same,Potency,MCC-26,inactive
C[C@H]1COC2=C1C(=O)C(=O)c1c2ccc2c1CCCC2(C)C,Potency,MCC-13,inactive
same,Potency,MCC-26,inactive
same,Potency,MKL-1,inactive
same,Potency,MKL-2,inactive
same,Potency,NIH3T3,inactive
same,Potency,UISO,inactive
same,Potency,WaGa,inactive
COc1ccc(-c2oc3c(CC=C(C)C)c(O)cc(O)c3c(=O)c2O)cc1,Potency,MCC-13,inactive
same,Potency,MCC-26,inactive
same,Potency,MKL-1,inactive
same,Potency,MKL-2,inactive
same,Potency,NIH3T3,inactive
same,Potency,UISO,inactive
same,Potency,WaGa,inactive
OC[C@H]1O[C@@H](Oc2ccc(O)cc2)[C@H](O)[C@@H](O)[C@H]1O,Potency,MCC-13,inactive
same,Potency,MCC-26,inactive
same,Potency,MKL-1,inactive
same,Potency,MKL-2,inactive
same,Potency,NIH3T3,inactive
same,Potency,UISO,inactive
same,Potency,WaGa,inactive
CCNC(=O)[C@H]1O[C@@H](n2cnc3c(N)nc(NCCc4ccc(CCC(=O)O)cc4)nc32)[C@H](O)[C@H]1O,Potency,MCC-13,inactive
same,Potency,MCC-26,inactive
same,Potency,MKL-1,inactive
same,Potency,MKL-2,inactive
same,Potency,NIH3T3,inactive
same,Potency,UISO,inactive
same,Potency,WaGa,inactive
Cc1ccc(C2=Nc3ccc(Cl)cc3OC2)cc1,Potency,MCC-13,inactive
same,Potency,MCC-26,inactive
same,Potency,MKL-1,14.8 µM (active)
Cc1cc2nc3c(=O)[nH]c(=O)nc-3n(CC(O)C(O)C(O)CO)c2cc1C (stereo not drawn),Potency,MCC-13,inactive
same,Potency,MCC-26,inactive
same,Potency,MKL-1,inactive
same,Potency,MKL-2,inactive
same,Potency,NIH3T3,inactive
same,Potency,UISO,inactive
same,Potency,WaGa,inactive
Cc1cc(OCCCS(C)(=O)=O)cc(C)c1-c1cccc(COc2ccc3c(c2)OC[C@H]3CC(=O)O)c1,Potency,MCC-13,inactive
same,Potency,MCC-26,inactive
same,Potency,MKL-1,inactive
Cn1c(=O)c(-c2c(Cl)cccc2Cl)cc2cnc(Nc3cccc(C(=O)O)c3)nc21,Potency,MCC-13,inactive
same,Potency,MCC-26,inactive
same,Potency,MKL-1,inactive
same,Potency,MKL-2,inactive
same,Potency,NIH3T3,inactive
same,Potency,UISO,inactive
same,Potency,WaGa,inactive
same,Potency,C33A,inactive
same,Potency,CAOV3,inactive
same,Potency,CASKI,inactive
same,Potency,Es-2,inactive
same,Potency,HeLa,inactive
same,Potency,Hek293T,inactive
same,Potency,JEG-3,inactive
same,Potency,OV90,inactive
same,Potency,PA-1,inactive
same,Potency,Tov112D,inactive
COc1cccc(OC)c1-c1cc(C(=O)NC2(C(=O)O)C3CC4CC(C3)CC2C4)nn1-c1ccnc2cc(Cl)ccc12 (stereo not drawn),Potency,MCC-13,inactive
same,Potency,MCC-26,inactive
same,Potency,MKL-1,inactive
same,Potency,MKL-2,inactive
same,Potency,NIH3T3,inactive
same,Potency,UISO,inactive
same,Potency,WaGa,inactive
CC(NCCc1ccc(O)cc1)C(O)c1ccc(O)cc1 (stereo not drawn),Potency,MCC-13,inactive
same,Potency,MCC-26,inactive
same,Potency,MKL-1,inactive
same,Potency,MKL-2,inactive
same,Potency,NIH3T3,inactive
same,Potency,UISO,inactive
same,Potency,WaGa,inactive
CCC(=C(CC)c1ccc(O)cc1)c1ccc(O)cc1,Potency,MCC-13,inactive
same,Potency,MCC-26,inactive
same,Potency,MKL-1,inactive
CCCCN(CCCC)CC(O)c1cc(Cl)cc2c1-c1ccc(Cl)cc1C2=Cc1ccc(Cl)cc1 (stereo not drawn),Potency,MCC-13,inactive
same,Potency,MCC-26,inactive
same,Potency,MKL-1,inactive
same,Potency,MKL-2,inactive
same,Potency,NIH3T3,inactive
same,Potency,UISO,inactive
same,Potency,WaGa,inactive
CN[C@@H](C)[C@H]1[C@H](O)C[C@@]2(C)[C@@H]3CC[C@H]4C(C)(C)[C@@H](NC)CC[C@@]45C[C@@]35CC[C@]12C,Potency,MCC-13,inactive
same,Potency,MCC-26,inactive
same,Potency,MKL-1,inactive
same,Potency,MKL-2,inactive
same,Potency,NIH3T3,inactive
same,Potency,UISO,inactive
same,Potency,WaGa,inactive
same,"activity change, negative = cytotoxicity",C33A,14.9% [at 11.6 µM]
same,"activity change, negative = cytotoxicity",CAOV3,7.65% [at 11.6 µM]
same,"activity change, negative = cytotoxicity",CASKI,1.7% [at 11.6 µM]
same,"activity change, negative = cytotoxicity",Es-2,-1.65% [at 11.6 µM]
same,"activity change, negative = cytotoxicity",HeLa,13.6% [at 11.6 µM]
same,"activity change, negative = cytotoxicity",Hek293T,-11.4% [at 11.6 µM]
same,"activity change, negative = cytotoxicity",JEG-3,6.85% [at 11.6 µM]
same,"activity change, negative = cytotoxicity",PA-1,-14% [at 11.6 µM]
same,"activity change, negative = cytotoxicity",SKOV3,0% [at 11.6 µM]
same,"activity change, negative = cytotoxicity",Tov-21-G,-6.08% [at 11.6 µM]
same,"activity change, negative = cytotoxicity",Tov112D,-2.44% [at 11.6 µM]
Cc1cc(NC(=O)Nc2ccc(N(C)C)cc2)c2cc(F)cc(F)c2n1,Potency,MCC-13,inactive
same,Potency,MCC-26,inactive
same,Potency,MKL-1,inactive
same,Potency,MKL-2,inactive
same,Potency,NIH3T3,inactive
same,Potency,UISO,inactive
same,Potency,WaGa,inactive
COc1cc(C=CC(=O)O)ccc1O,Potency,MCC-13,inactive
same,Potency,MCC-26,inactive
same,Potency,MKL-1,inactive
same,Potency,MKL-2,inactive
same,Potency,NIH3T3,inactive
same,Potency,UISO,inactive
same,Potency,WaGa,inactive
CCC[C@@H](NC(=O)[C@@H]1[C@H]2CCC[C@@H]2CN1C(=O)[C@@H](NC(=O)[C@@H](NC(=O)c1cnccn1)C1CCCCC1)C(C)(C)C)C(=O)C(=O)NC1CC1,Potency,MCC-13,inactive
same,Potency,MCC-26,inactive
same,Potency,MKL-1,inactive
same,Potency,MKL-2,inactive
same,Potency,NIH3T3,inactive
same,Potency,UISO,inactive
same,Potency,WaGa,inactive
c1ccc(CNc2nc(N3CCOc4ccccc43)nc3c2CCCC3)cc1,Potency,MCC-13,inactive
same,Potency,MCC-26,inactive
same,Potency,MKL-1,inactive
same,Potency,MKL-2,inactive
same,Potency,NIH3T3,inactive
same,Potency,UISO,inactive
same,Potency,WaGa,inactive
same,Potency,C33A,inactive
same,Potency,CASKI,inactive
same,Potency,Es-2,inactive
same,Potency,HeLa,inactive
same,Potency,Hek293T,inactive
same,Potency,JEG-3,inactive
same,Potency,OV90,inactive
same,Potency,PA-1,inactive
same,Potency,SKOV3,inactive
same,Potency,Tov-21-G,inactive
same,Potency,Tov112D,inactive
COc1ccc(CCN(C)CCCOc2ccc(S(=O)(=O)c3[nH]c4ccccc4c3C(C)C)cc2)cc1OC,Potency,MCC-13,inactive
same,Potency,MCC-26,inactive
